Consider 40 molecules from PubChem BioAssay (NCATS).

Inconclusive results are not listed. Entries that show only a call come without a potency. Activity calls are given as the source filed them. Calls follow the shape of the dose curve; as a rule, active = well fitted curve in the direction sought with a large enough effect; inconclusive = small, poorly fitted or top-dose-only effect, or another doubt; inactive = no such curve, though single readings can be large; an effect the other way counts as inactive or inconclusive.

The first assay deals with Aldehyde dehydrogenase, mitochondrial (Homo sapiens) (UniProt P05091). In words: qHTS for Inhibitors of the Aldehyde Dehydrogenase Family (ALDH2) Primary screen (AID 2061308). Also: nearly all actives have a fitted effect of over 55% in size. The conditions noted are these: ALDH2 enzyme inhibition qHTS, 1536-well; series mostly up to 56 µM.
On to `O=C(Nc1ccc(C(F)(F)F)cn1)N1CCN(c2ncccc2C(F)(F)F)CC1`, for which the Potency result is “inactive”.
On to `CCNC(=O)c1noc(-c2cc(Cl)c(O)cc2O)c1-c1ccc(OC)cc1`, for which the Potency entry is “inactive”.
Same read-out and setting: in the case of `CC[C@H]1CN(c2nc(N)c(C(N)=O)nc2Cl)CCN1C1CCN(Cc2ccc(Cl)cc2)CC1` it was “inactive”; in that of `CNS(=O)(=O)CC1CCC(N(C)c2ncnc3[nH]ccc23)CC1` (stereo not given), “inactive”.
For `CNc1cc(OC)c(C(=O)N[C@@H]2CCN(Cc3ccccc3)[C@@H]2C)cc1Cl`, the Potency entry was “inactive”.
Regarding `O=C(O)c1cccc(S(=O)(=O)N2CCc3ccccc3C2)c1`, the Potency result is “inactive”.
The same measure, in the same setting: in the case of `Cc1[nH]c2ccccc2c1CCNC(=O)c1cccs1` it was “inactive”; in that of `CC1(C)CC=C(C#Cc2ccccc2)c2cc(/C=C/c3ccc(C(=O)O)cc3)ccc21`, “inactive”.
On the same count and under the same terms, to `Cc1cc(NC(=O)NCCN2CCC(O)(Cc3ccccc3)CC2)c2ccccc2n1` belongs “inactive”; to `COc1cc(N)c(Cl)cc1C(=O)NC[C@@H]1CCN2CCC[C@@H]12`, “inactive”.
For the molecule `N[C@@H](CC(=O)Nc1ccc(Oc2cc(F)c(F)cc2Br)cc1)C(=O)O`, the Potency entry is “inactive”.
For the molecule `CN1CCC(c2c[nH]c3ccc(NC(=O)c4ccc(F)cc4)cc23)CC1`, the Potency result was “inactive”.
Same read-out and setting: in the case of `COc1cccc(OC)c1-c1nc(C(=O)N[C@@H](CC(C)C)C(=O)O)cn1-c1ccnc2cc(Cl)ccc12` it was “inactive”.
The same measure, in the same setting: in the case of `Cc1c(C(=O)NCc2cccnc2)nn(-c2ccc(Cl)cc2Cl)c1-c1ccc(Cl)cc1` it was “inactive”; in that of `C[C@@H](O[C@H]1OCCN(Cc2nn(P(=O)(O)O)c(=O)[nH]2)[C@H]1c1ccc(F)cc1)c1cc(C(F)(F)F)cc(C(F)(F)F)c1`, “inactive”; in that of `CCCCc1c(-c2ccc(OC)cc2)[nH]c2nccnc12`, “inactive”.
`CC[N+]1(C/C2=C/CCCCCC2)CCC(NC(=O)C2c3cc(Cl)ccc3Oc3ccc(Cl)cc32)CC1` (stereo not given): the Potency result was “inactive”.
Regarding `Cc1ccnn1-c1ccc(C(=O)N2CCN(S(=O)(=O)c3ccc(Cl)c(C(F)(F)F)c3)CC2)cc1`, the Potency entry was “inactive”.
Same read-out and setting: to `O=C(N[C@H](Cc1cscn1)C(=O)N[C@@H](CC1CCCCC1)[C@@H](O)[C@@H](O)C1CC1)c1nc2ccccc2[nH]1` belongs “inactive”.
For `CCOc1ccc(NC(=S)N2CCC(C(O)(c3ccccc3)c3ccccc3)CC2)cc1`, the Potency entry was “inactive”.
Still for that read-out and setting: in the case of `CN(C)CC(c1ccc(O)cc1)C1(O)CCCCC1` (stereo not given) it was “inactive”; in that of `O=[N+]([O-])c1cn2c(n1)OC[C@@H](OCc1ccc(-c3ccc(OC(F)(F)F)cc3)nc1)C2`, “inactive”; in that of `COc1ccc([C@H]2CNC(=O)C2)cc1OC1CCCC1`, “inactive”.
Same read-out and setting: to `c1ccc(-c2ncc(CN3CCN(c4ncccn4)CC3)[nH]2)cc1` belongs “inactive”; to `COc1cc(N2CCOCC2)ccc1NC(=O)c1csc(-c2cccnc2)n1`, “inactive”; to `O=C(Nc1cc(-c2ccccc2)nn1-c1ccccc1)c1ccc([N+](=O)[O-])cc1`, “inactive”.
Still for that read-out and setting: to `Cn1c(CO)c(-c2ccccc2)c2cc([N+](=O)[O-])ccc21` belongs “inactive”.
In the case of `CCCC(=O)C1CCN(c2ncnc3c2CN(C(=O)c2ccc(-c4ccccc4)cc2)CC3)CC1`, the Potency result is “inactive”.
Consider `O=C(Nc1ccc(-n2nc(C(F)(F)F)cc2C(F)(F)F)cc1)c1ccncc1F`, for which the Potency result is “inactive”.
As to `CCCSc1nc(NC2CC2c2ccc(F)c(F)c2)c2nnn(C3CC(OCCO)C(O)C3O)c2n1` (stereo not given), the Potency entry is “inactive”.
Same read-out and setting: to `C[C@@H]1C(=O)O[C@H]2CC34[C@H]5C[C@@H](C(C)(C)C)C36[C@@H](OC(=O)[C@@H]6O)OC4(C(=O)O5)[C@]21O` (stereo not given in full) belongs “inactive”; to `CCOc1ccc(-c2nc(-c3cccc4c3CCC4NCCO)no2)cc1OCC` (stereo not given), “inactive”.
Same read-out and setting: in the case of `O=C(CCCCC1CCCCC1)N1CCC(c2cnc[nH]2)CC1` it was “inactive”; in that of `CC(C)(C)NCC(O)COc1cccc2c1CCCC2=O` (stereo not given), “inactive”; in that of `CNc1cc2[nH]c(=O)n(-c3ccc(NC(=O)NS(=O)(=O)c4ccc(Cl)s4)cc3)c(=O)c2cc1F`, “inactive”.
In the case of `CC(=O)O[C@]1(C(C)=O)CC[C@H]2[C@@H]3CCC4=CC(=O)CCC4=C3[C@@H](c3ccc(N(C)C)cc3)C[C@@]21C`, the Potency entry is “inactive”.
On the same count and under the same terms, in the case of `CC(C)(O)c1ccc2c(c1)ncn2-c1cccc(-c2ccccc2C#N)c1` it was “inactive”.
On to `O=C(NCCCN1CCOCC1)c1cnn2c(-c3ccccc3)cc(-c3ccccc3)nc12`, for which the Potency entry is “inactive”.
Regarding `CN1CC2CN(c3ccc4oc5ccccc5c(=O)c4c3)CC2C1` (stereo not given), the Potency entry was “inactive”.
On the same count and under the same terms, to `Cc1cc(-n2c(=O)[nH]c(=O)n(C)c2=O)ccc1Oc1ccc(SC(F)(F)F)cc1` belongs “inactive”.

The target in the next assay is Retinaldehyde dehydrogenase 3 (Homo sapiens) (UniProt P47895). Kind of assay: qHTS for Inhibitors of the Aldehyde Dehydrogenase Family (ALDH1A3) Validation screen (AID 2061312). Also: nearly all actives have a fitted effect of over 45% in size. Also: potency is read from the fitted curve at half-maximal effect. The conditions noted are these: ALDH1A3 enzyme inhibition qHTS validation, fluorescence; series mostly up to 84.7 µM.
On to `O=C(Nc1ccc(C(F)(F)F)cn1)N1CCN(c2ncccc2C(F)(F)F)CC1`, for which the Potency result was “inactive”.
`CCNC(=O)c1noc(-c2cc(Cl)c(O)cc2O)c1-c1ccc(OC)cc1`: the Potency entry is “inactive”.
Consider `CC[C@H]1CN(c2nc(N)c(C(N)=O)nc2Cl)CCN1C1CCN(Cc2ccc(Cl)cc2)CC1`, for which the Potency entry is “inactive”.
The same measure, in the same setting: to `CNS(=O)(=O)CC1CCC(N(C)c2ncnc3[nH]ccc23)CC1` (stereo not given) belongs “inactive”; to `CNc1cc(OC)c(C(=O)N[C@@H]2CCN(Cc3ccccc3)[C@@H]2C)cc1Cl`, “inactive”.
As to `O=C(O)c1cccc(S(=O)(=O)N2CCc3ccccc3C2)c1`, the Potency result is “inactive”.
Consider `Cc1[nH]c2ccccc2c1CCNC(=O)c1cccs1`, for which the Potency result is “inactive”.
The same measure, in the same setting: to `CC1(C)CC=C(C#Cc2ccccc2)c2cc(/C=C/c3ccc(C(=O)O)cc3)ccc21` belongs “inactive”; to `Cc1cc(NC(=O)NCCN2CCC(O)(Cc3ccccc3)CC2)c2ccccc2n1`, “inactive”.
As to `COc1cc(N)c(Cl)cc1C(=O)NC[C@@H]1CCN2CCC[C@@H]12`, the Potency result is “inactive”.
Take `N[C@@H](CC(=O)Nc1ccc(Oc2cc(F)c(F)cc2Br)cc1)C(=O)O`: the Potency result is “inactive”.
Same read-out and setting: in the case of `CN1CCC(c2c[nH]c3ccc(NC(=O)c4ccc(F)cc4)cc23)CC1` it was “inactive”; in that of `COc1cccc(OC)c1-c1nc(C(=O)N[C@@H](CC(C)C)C(=O)O)cn1-c1ccnc2cc(Cl)ccc12`, “inactive”.
The same measure, in the same setting: in the case of `Cc1c(C(=O)NCc2cccnc2)nn(-c2ccc(Cl)cc2Cl)c1-c1ccc(Cl)cc1` it was “inactive”; in that of `C[C@@H](O[C@H]1OCCN(Cc2nn(P(=O)(O)O)c(=O)[nH]2)[C@H]1c1ccc(F)cc1)c1cc(C(F)(F)F)cc(C(F)(F)F)c1`, “inactive”; in that of `CCCCc1c(-c2ccc(OC)cc2)[nH]c2nccnc12`, “inactive”.
With `CC[N+]1(C/C2=C/CCCCCC2)CCC(NC(=O)C2c3cc(Cl)ccc3Oc3ccc(Cl)cc32)CC1` (stereo not given), the Potency result was “inactive”.
As to `Cc1ccnn1-c1ccc(C(=O)N2CCN(S(=O)(=O)c3ccc(Cl)c(C(F)(F)F)c3)CC2)cc1`, the Potency entry is “inactive”.
Same read-out and setting: in the case of `O=C(N[C@H](Cc1cscn1)C(=O)N[C@@H](CC1CCCCC1)[C@@H](O)[C@@H](O)C1CC1)c1nc2ccccc2[nH]1` it was “inactive”; in that of `CCOc1ccc(NC(=S)N2CCC(C(O)(c3ccccc3)c3ccccc3)CC2)cc1`, “inactive”; in that of `CN(C)CC(c1ccc(O)cc1)C1(O)CCCCC1` (stereo not given), “inactive”.
For the molecule `O=[N+]([O-])c1cn2c(n1)OC[C@@H](OCc1ccc(-c3ccc(OC(F)(F)F)cc3)nc1)C2`, the Potency result was “inactive”.
Same read-out and setting: to `COc1ccc([C@H]2CNC(=O)C2)cc1OC1CCCC1` belongs “inactive”; to `c1ccc(-c2ncc(CN3CCN(c4ncccn4)CC3)[nH]2)cc1`, “inactive”; to `COc1cc(N2CCOCC2)ccc1NC(=O)c1csc(-c2cccnc2)n1`, “inactive”.
Regarding `O=C(Nc1cc(-c2ccccc2)nn1-c1ccccc1)c1ccc([N+](=O)[O-])cc1`, the Potency entry is “inactive”.
As to `Cn1c(CO)c(-c2ccccc2)c2cc([N+](=O)[O-])ccc21`, the Potency result was “inactive”.
Same read-out and setting: in the case of `CCCC(=O)C1CCN(c2ncnc3c2CN(C(=O)c2ccc(-c4ccccc4)cc2)CC3)CC1` it was “inactive”; in that of `O=C(Nc1ccc(-n2nc(C(F)(F)F)cc2C(F)(F)F)cc1)c1ccncc1F`, “inactive”.
Turning to `CCCSc1nc(NC2CC2c2ccc(F)c(F)c2)c2nnn(C3CC(OCCO)C(O)C3O)c2n1` (stereo not given), the Potency was 31.6 µM (active).
The same measure, in the same setting: in the case of `C[C@@H]1C(=O)O[C@H]2CC34[C@H]5C[C@@H](C(C)(C)C)C36[C@@H](OC(=O)[C@@H]6O)OC4(C(=O)O5)[C@]21O` (stereo not given in full) it was “inactive”; in that of `CCOc1ccc(-c2nc(-c3cccc4c3CCC4NCCO)no2)cc1OCC` (stereo not given), “inactive”; in that of `O=C(CCCCC1CCCCC1)N1CCC(c2cnc[nH]2)CC1`, “inactive”.
Regarding `CC(C)(C)NCC(O)COc1cccc2c1CCCC2=O` (stereo not given), the Potency entry was “inactive”.
On to `CNc1cc2[nH]c(=O)n(-c3ccc(NC(=O)NS(=O)(=O)c4ccc(Cl)s4)cc3)c(=O)c2cc1F`, for which the Potency result was “inactive”.
On the same count and under the same terms, to `CC(=O)O[C@]1(C(C)=O)CC[C@H]2[C@@H]3CCC4=CC(=O)CCC4=C3[C@@H](c3ccc(N(C)C)cc3)C[C@@]21C` belongs “inactive”; to `CC(C)(O)c1ccc2c(c1)ncn2-c1cccc(-c2ccccc2C#N)c1`, “inactive”; to `O=C(NCCCN1CCOCC1)c1cnn2c(-c3ccccc3)cc(-c3ccccc3)nc12`, “inactive”.
The same measure, in the same setting: to `CN1CC2CN(c3ccc4oc5ccccc5c(=O)c4c3)CC2C1` (stereo not given) belongs “inactive”; to `Cc1cc(-n2c(=O)[nH]c(=O)n(C)c2=O)ccc1Oc1ccc(SC(F)(F)F)cc1`, “inactive”.
